USP2a inh = blocks human ubiquitin-specific protease USP2a. USP2 core, Ub-CHOP2 coupled fluorogenic reporter, 485/531. Potency, µM (series often up to 38.3 µM), for the others: top-dose activity change, negative = inhibition, hits mostly inhibitors. AID 463254. actives 0.01% (n = 330,000). O75604;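 further: potency means the concentration at half of the fitted maximal effect; plate controls were DMSO wells for no effect and full inhibition by NEM control for full effect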
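USP2 core (10nM final) preincubated 30min RT with compound in 20mM Tris-HCl pH 8.0, 2mM CaCl2, 2mM beta-mercaptoethanol, 0.05% CHAPS; 25nM Ub-CHOP2 plus 25nM reporter substrate added, fluorescence (Ex485/Em531) read after 60min.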
USP1-UAF1 inh = USP1/UAF1 (human) deubiquitinase inhibition; Potency, µM (series often up to 57.1 µM), for inactives: at the highest dose activity change, negative = inhibition, hits mostly inhibitors; recombinant USP1/UAF1, Ub-Rhodamine cleavage fluorescence; actives 0.23% (n = 390,000); AID 743255; further: potency means the concentration at half of the fitted maximal effect; nearly all actives have a fitted effect of over 60% in size
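In this screen, compounds sit with the deubiquitinase complex (1nM) for 15 min at room temperature before Ub-Rho is added at 150nM final. Fluorescence rise is then followed for 6 reads every 60 seconds.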
PLK1 PBD block = blocks phosphopeptide binding to human PLK1 polo-box domain; Plk1 PBD binding of FITC phosphopeptide, fluorescence polarization; Potency, µM, without a hit: max response, negative = inhibition, usual class: inhibitors; actives 2.8% (n = 360,000); further: potency means the concentration at half of the fitted maximal effect; series mostly up to about 57 µM; nearly all actives have a fitted effect of over 65% in size
PI5P4K alpha inh = PI5P4K alpha (human) kinase inhibition | P48426 | PI5P4Kalpha enzyme, ADP-Glo luminescence, 60 min; active compounds read low | max response, % | actives 1.2% (n = 330,000); active means max response of -50% or lower; inconclusive means between -30% and -50%; inactive means -30% or higher; further: value at the top dose of about 77 µM
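Compounds were pin-transferred onto PI5P4Kalpha and substrate in HEPES pH 7.4 buffer with EGTA, CHAPS and 5% DMSO. ATP (5 microM final) started the reaction, which ran 60 minutes at room temperature before ADP-Glo detection.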
WRN helicase inh = blocks human WRN helicase; Potency, µM (titrated, usually from 114 µM), for the others: top-dose activity change, negative = inhibition, actives largely listed as inhibitors; WRN helicase unwinding, fluorescent forked duplex, kinetic; actives 0.46% (n = 360,000); further: potency means the concentration at half of the fitted maximal effect; nearly all actives have a fitted effect of over 55% in size
Target sequence (Q14191 whole entry, looked up): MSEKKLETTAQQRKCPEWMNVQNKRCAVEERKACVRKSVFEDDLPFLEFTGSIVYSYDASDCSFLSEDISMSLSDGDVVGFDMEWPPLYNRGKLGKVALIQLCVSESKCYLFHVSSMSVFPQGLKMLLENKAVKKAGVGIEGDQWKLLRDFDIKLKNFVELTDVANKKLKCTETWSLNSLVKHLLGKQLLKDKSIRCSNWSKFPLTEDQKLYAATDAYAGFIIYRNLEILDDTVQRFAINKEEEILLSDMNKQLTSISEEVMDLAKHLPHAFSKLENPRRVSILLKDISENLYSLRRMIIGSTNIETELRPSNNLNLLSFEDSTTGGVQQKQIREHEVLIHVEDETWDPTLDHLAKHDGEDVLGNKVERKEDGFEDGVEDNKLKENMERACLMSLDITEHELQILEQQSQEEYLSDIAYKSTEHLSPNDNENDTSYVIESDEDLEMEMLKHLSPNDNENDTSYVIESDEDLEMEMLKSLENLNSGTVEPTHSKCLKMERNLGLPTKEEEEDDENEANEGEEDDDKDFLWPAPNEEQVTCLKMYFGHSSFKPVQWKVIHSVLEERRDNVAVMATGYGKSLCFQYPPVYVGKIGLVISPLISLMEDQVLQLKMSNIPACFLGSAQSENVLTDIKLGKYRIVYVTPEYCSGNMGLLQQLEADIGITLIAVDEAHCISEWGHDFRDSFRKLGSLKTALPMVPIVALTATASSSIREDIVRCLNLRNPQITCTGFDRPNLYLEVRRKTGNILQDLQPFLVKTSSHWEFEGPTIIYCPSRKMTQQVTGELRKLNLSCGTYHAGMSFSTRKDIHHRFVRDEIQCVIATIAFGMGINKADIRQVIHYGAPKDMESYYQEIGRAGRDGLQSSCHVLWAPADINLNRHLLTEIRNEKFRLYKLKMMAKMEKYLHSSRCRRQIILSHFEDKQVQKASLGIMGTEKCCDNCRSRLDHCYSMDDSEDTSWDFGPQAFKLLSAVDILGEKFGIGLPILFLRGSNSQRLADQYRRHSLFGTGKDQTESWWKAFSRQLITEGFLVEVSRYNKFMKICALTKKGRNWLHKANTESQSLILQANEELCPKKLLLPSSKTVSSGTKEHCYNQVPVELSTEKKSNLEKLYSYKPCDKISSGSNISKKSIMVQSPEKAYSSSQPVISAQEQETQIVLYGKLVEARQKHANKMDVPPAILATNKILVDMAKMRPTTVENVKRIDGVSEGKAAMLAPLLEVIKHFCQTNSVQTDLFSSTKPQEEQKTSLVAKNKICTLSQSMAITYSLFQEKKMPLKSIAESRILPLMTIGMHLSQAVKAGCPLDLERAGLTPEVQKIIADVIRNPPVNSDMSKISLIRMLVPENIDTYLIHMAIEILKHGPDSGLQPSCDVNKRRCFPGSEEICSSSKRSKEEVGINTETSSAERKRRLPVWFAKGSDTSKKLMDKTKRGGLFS
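Screening of the MLSMR collection measured strand separation of a quenched forked DNA duplex (100 nM) by 20 nM WRN with 2 mM ATP, all final. Compounds were preincubated with enzyme 15 min at room temperature.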
* marks the source's active call; other numbers are inactive results; ? = inconclusive; / = not tested or not shown; [ ] = another dose, or the depositor's remark. An excerpt weighted towards active compounds, which were near 3.3% of everything screened. Unless noted, the call rests on the fitted dose curve; in most records, active means well fitted curve in the direction sought with a large enough effect; inconclusive means small, poorly fitted or top-dose-only effect, or another doubt; inactive means no such curve, though single readings can be large; an effect the other way counts as inactive or inconclusive. Unless noted, on the % scale 0 is the no-effect control and ±100 the full control effect.

SMILES	USP2a inh	USP1-UAF1 inh	PLK1 PBD block	PI5P4K alpha inh	WRN helicase inh
COc1cc(/C=C2/CC/C(=C/c3ccc(O)c(OC)c3)C2=O)ccc1O	-7%	-16%	?	-25	-34%
COc1ccc(NC(=O)Nc2nnc(Cc3ccc(OC)c(OC)c3)s2)cc1	-1%	-11%	-2%	-1	5%
CCOC(=O)c1ccc2c(c1)N(Cc1cccc(C(F)(F)F)c1)C(=O)c1ccccc1S2(=O)=O	/	-28%	/	/	/
C#Cc1ccc([C@@H]2C=C(C(=O)NCc3ccccc3)O[C@H](OCCCCO)C2)cc1	/	?	-7%	-64*	-26%
CC1CCN(S(=O)(=O)c2ccc3c(ccc(=O)n3CC(=O)Nc3ccc(C(C)C)cc3)c2)CC1	/	-32%	/	/	/
CCN(CC)C(=O)c1sc(N)c(C#N)c1C	-1%	-18%	24µM*	1	-11%
COc1ccc(OC)c2[nH]c(=O)c(CCNC(=S)NC(C)(C)C)cc12	0%	-5%	-10%	-7	7%
O=C1NC(=S)SC1=Cc1ccccn1	/	/	-9%	?	-2%
COc1ccccc1CNC(=O)C1CCC(CNS(=O)(=O)c2ccc3c(c2)CCCC(=O)N3)CC1 (stereo not given)	/	-23%	/	/	/
CCOC(=O)C1=C(C)N(CCCC(=O)O)C(=O)NC1C(CC)CC (stereo not given)	/	0%	-2%	-58*	6%
CC(=O)c1ccc(N2CCN(S(=O)(=O)c3cccc4nsnc34)CC2)cc1	3%	-18%	27µM*	-23	3%
CC1(C)Cc2ccccc2C(COc2ccccc2)=N1	2%	-14%	27µM*	-11	1%
Cc1cccc(-c2nsc(SCC(=O)Nc3nccs3)n2)c1	1%	3%	19µM*	/	5%
O=C(O)CCCCCN1C(=O)c2ccc(C(=O)O)cc2C1=O	2%	-7%	-2%	/	-2%
O=C(CCCN1C(=O)S/C(=C/C=C/c2ccccc2)C1=O)Nc1ccc(C(=O)O)cc1	1%	-17%	30µM*	-29	-3%[11.6 µM]
CC(=O)N1c2ccc(S(=O)(=O)NCCC(=O)NCc3ccc(N(C)C)cc3)cc2CC1C (stereo not given)	2%	-16%	11µM*	-21	0%[11.6 µM]
Cc1cc2c(c(SCC(N)=O)n1)C(=O)OC2	4%	8%	30µM*	-3	1%
Cc1ccc(-c2nnc(SCC(=O)c3ccc(Cl)cc3)n2-c2ccccc2)cc1	/	-16%	/	/	/
C=CCn1c(NS(=O)(=O)c2ccccc2)c(S(=O)(=O)c2ccc(C)cc2)c2nc3ccccc3nc21	0%	28µM*	?	7	-14%
O=C(c1ccc(-c2cccc(Cl)c2)o1)N1CCN(c2ccc([N+](=O)[O-])cc2)CC1	-2%	-10%	27µM*	-4	11%
CCSc1nc(-c2ccco2)ccc1C#N	-2%	-13%	?	-73*	-35%
COc1cc(/C=C(\C#N)C(=O)NCc2ccccc2)ccc1OCc1ccc(C(=O)O)cc1	-1%	-22%	19µM*	-17	-11%
CCN(CC)CCOC(=O)c1ccc(N/C=C(/C#N)c2nc(-c3cc4ccccc4oc3=O)cs2)cc1	0%	?	3%	?	-24%
COc1ccc(CCn2c(C)cc(C(=O)COC(=O)c3ccc(NC(=O)CC#N)cc3)c2C)cc1	-19%	?	17%	-50*	-27%
Cc1ccc(-n2ncc(C(=O)N3CCN(Cc4ccccc4)CC3)c2C2CCN(C(=O)OC(C)(C)C)CC2)c(C)c1	/	-14%	/	/	/
SMILES	USP2a inh	USP1-UAF1 inh	PLK1 PBD block	PI5P4K alpha inh	WRN helicase inh
O=C(CSc1nnc(-c2ccco2)o1)c1ccc[nH]1	8%	-10%	-26%	-86*	-27%
CCOC(=O)c1nnn(-c2ccc([N+](=O)[O-])cc2[N+](=O)[O-])c1C	1%	?	-12%	0	-8%
N#CC1=C(N)OC2=C(C(=O)CC(c3ccccc3)C2)C1c1ccc2c(c1)OCO2 (stereo not given)	1%	-19%	5%	-10	-6%
COc1cc(C(=O)O)ccc1OCc1c(C)noc1C	7%	-24%	1%	-2	7%
O=c1[nH]nc(-c2ccc(OCc3ccc(Cl)cc3Cl)cc2)o1	0%	-2%	-5%	-2	-4%[57.1 µM]
Cn1c(NC(=S)Nc2ccccc2)nc2ccccc21	-1%	-4%	24µM*	-11	2%
COc1ccc(Nc2ncnc3c2nc2n3CCCC2)cc1Cl	/	-28%	/	/	/
CCOC(=O)c1sc2nc(C)nc(N3CCN(S(=O)(=O)c4ccccc4)CC3)c2c1C	-5%	-4%	24µM*	-9	-25%
COc1ccc2nc(N3CCN(C(=O)C4CC4)CC3)sc2c1	/	-19%	/	/	/
Cc1cccc(N2CCN(C(=O)c3ccc(NC4=NC5CS(=O)(=O)CC5S4)cc3)CC2C)c1 (stereo not given)	2%	-21%	24µM*	-16	-3%
CCOc1ccc(N=C2NC(=O)S/C2=C\c2ccc(Cl)cc2)cc1	2%	-5%	-15%	1	-10%
CCc1cc(SC#N)cc(C)c1NC(=O)CCl	-1%	-15%	12µM*	2	-24%
Cc1ccc(/C=C/C(=O)O)cc1S(=O)(=O)NCCO	0%	3%	-2%	?	-17%
CCS(=O)(=O)N1CCN(CC(=O)NC2CCCCC2)CC1	1%	-11%	21µM*	-8	7%
Cc1ccccc1-c1nc(CS(=O)CC(=O)NC2CCCCC2)c(C)o1 (stereo not given)	-3%	-1%	-16%	-4	-6%
Cc1ccc(C(=O)Sc2cccccc2=O)cc1	-9%	-19%	2.7µM*	-27	-18%[57.1 µM]
Cc1ccccc1N1C(=O)c2cccc3cccc(c23)C1=O	1%	-20%	3%	-7	4%
O=c1cc(-c2ccc(F)cc2)[nH][nH]1	5%	-8%	4%	-1	4%[11.6 µM]
Cc1nc(Nc2ccc(Cl)cc2)c2nnn(Cc3ccccc3)c2n1	4%	-13%	27µM*	-20	4%
Cc1ccc2c(c1)c1c(c(=O)n(-c3ccccc3)c(=O)n1CC(=O)N1CCCC1)n2C	/	3%	/	/	/
CNC(=O)c1sc(=S)n(-c2ccc(OC)cc2)c1N	1%	-17%	-5%	5	-3%
CC(C)CNC(=O)Nc1cc(C(=O)NCc2ccc(C(C)C)cc2)ccc1N1CCCC1	/	-24%	/	/	/
Cc1ccc(S(=O)(=O)Nc2ccc3c4c(cccc24)CC3)c(C)c1	/	-13%	-6%	12	-12%
CCOC(=O)c1sc(NC(=O)CSc2nnc(Cc3ccccc3)o2)c(C#N)c1C	-2%	-22%	1.7µM*	?	?
CC(C)c1ccccc1NC(=O)COC(=O)/C=C/c1cccc([N+](=O)[O-])c1	2%	-22%	15µM*	?	3%
SMILES	USP2a inh	USP1-UAF1 inh	PLK1 PBD block	PI5P4K alpha inh	WRN helicase inh
O=C(c1ccco1)N1C(=O)c2cccc3cccc1c23	0%	-16%	5.3µM*	?	-7%
COc1ccc(C2c3c(oc4cc(C)cc(C)c4c3=O)C(=O)N2Cc2ccco2)cc1OC (stereo not given)	/	21%	/	/	/
CC(=O)N1CCN(C(=S)c2ccc(-c3ccc(Cl)cc3)o2)CC1	-6%	-25%	4.7µM*	?	?
Cn1c(=O)c2sccc2n2c(CCC(=O)Nc3ccc(F)cc3)nnc12	/	-25%	/	/	/
Cc1cc(NC(=O)NCc2ccc3c(c2)CCN3C(=O)c2ccccc2)ccc1Br	/	-5%	/	/	/
CCS(=O)(=O)NCCc1sc2nc(-c3ccc(OC)cc3)nn2c1C	/	-19%	/	/	/

Screens deposited in PubChem BioAssay by National Center for Advancing Translational Sciences (NCATS).
